From PubChem BioAssay (EPA / NIEHS)
Activity calls are given as the source filed them. How the source made its calls: active means hit-call score of the fitted dose curve at least 0.9, where 1 is the maximum; inactive means score below 0.9.

Legend:
[1] = ATG_CRE_CIS: Attagene CIS-FACTORIAL HepG2 Assay for human cAMP Responsive Element (CRE) binding protein 3 (AID 2282926); conditions: HepG2 CRE cis-reporter, Attagene multiplexed mRNA; actives raise or lower the signal
Procedure, shortened: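 Readout: fluorescently labelled reporter transcripts resolved by capillary electrophoresis after RT-PCR, taken 24 h post-dosing in transfected HepG2. Endogenous transcription factor activity drives each cis-element reporter; gain or loss of signal fitted relative to DMSO control.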

[2] = biological target: CCAAT/enhancer-binding protein beta (Homo sapiens) (UniProt P17676); assay: ATG_C_EBP_CIS: Attagene CIS-FACTORIAL HepG2 Assay for human CCAAT/Enhancer Binding Protein (C/EBP) beta (AID 2282927); conditions: HepG2 Attagene cis-factorial transcription factor reporter; actives raise or lower the signal
Procedure, shortened: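 HepG2, transient MRTU transfection, 24 h treatment. RT-PCR plus CE fluorescence; DMSO negative control, bidirectional fit.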

[3] = ATG_CMV_CIS: Attagene CIS-FACTORIAL HepG2 Assay for human CMV (Internal Marker) (AID 2282928); conditions: HepG2 CMV promoter reporter, transcription factor profiling; actives raise or lower the signal;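 further: endpoint acts as a background internal control marker rather than a target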
Procedure, shortened: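 Reporter transcripts from transfected HepG2 cells are isolated after 24 h of chemical dosing, reverse-transcribed and amplified. Fragments labeled with 6-FAM are cut with HpaI and quantified by capillary electrophoresis; DMSO defines baseline.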

[4] = biological target: Aryl hydrocarbon receptor (Homo sapiens) (UniProt P35869); assay: ATG_Ahr_CIS: Attagene CIS-FACTORIAL HepG2 Assay for human Aryl Hydrocarbon Receptor (Ahr) (AID 2282930); conditions: HepG2 AhR cis-factorial reporter transcription; actives raise or lower the signal
Procedure, shortened: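 Endogenous factor activity is tracked through cis-promoter reporter units transfected into HepG2 cells. Transcript levels at 24 h are read by fluorescent RT-PCR and capillary electrophoresis, with activity in either direction scored relative to DMSO.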

[5] = ATG_AP_1_CIS: Attagene CIS-FACTORIAL HepG2 Assay for human Activator Protein 1 (AP-1) (AID 2282931); conditions: HepG2 Attagene cis-factorial AP-1 reporter mRNA; actives raise or lower the signal
Procedure, shortened: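 We transfected HepG2 cells transiently with a set of cis-regulated reporter transcription units, dosed them for 24 h, and quantified reporter mRNA via RT-PCR and capillary electrophoresis, scoring gain or loss of signal relative to DMSO.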

[6] = ATG_AP_2_CIS: Attagene CIS-FACTORIAL HepG2 Assay for human Activator Protein 2 (AP-2) (AID 2282932); conditions: HepG2 AP-2 cis-reporter, Attagene transcription factor profiling; actives raise or lower the signal
Procedure, shortened: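 Liver-derived HepG2 line, cis-reporter system measuring endogenous factors; 24 h dosing; reporter mRNA detected by fluorescent RT-PCR and capillary electrophoresis.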

[7] = ATG_BRE_CIS: Attagene CIS-FACTORIAL HepG2 Assay for human Bone Morphogenetic Protein (BMP) Response Element (BRE) (AID 2282933); conditions: HepG2 BMP response element reporter, Attagene transcription factor profiling; actives raise or lower the signal
Procedure, shortened: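 Read-out: reporter mRNA induction quantified by RT-PCR and capillary electrophoresis after 24 h chemical exposure of transfected HepG2 cells. Endogenous factor activity on the BMP response element; gain or loss fitted against DMSO baseline.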

[8] = biological target: Transcription factor E2F1 (Homo sapiens) (UniProt Q01094); assay: ATG_E2F_CIS: Attagene CIS-FACTORIAL HepG2 Assay for human E2F Transcription Factor 1 (AID 2282935); conditions: HepG2 Attagene cis-reporter, E2F reporter RNA transcripts; actives raise or lower the signal
Procedure, shortened: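 Liver-derived HepG2 cells expressing transfected promoter-driven reporter units received test chemical for 24 hours. Signal gains or losses were fitted bidirectionally against DMSO.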

[9] = ATG_E_Box_CIS: Attagene CIS-FACTORIAL HepG2 Assay for human Enhancer Box (E-box) (AID 2282936); conditions: HepG2 E-box cis-reporter transcription, actives raise or lower the signal
Procedure, shortened: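 In this cell-based setup, HepG2 cells bearing transfected promoter-driven reporter units were exposed to chemicals for 24 h; reporter transcripts were amplified, 6-FAM-labelled, cut with HpaI and sized by capillary electrophoresis.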

[10] = ATG_M_61_CIS: Attagene CIS-FACTORIAL HepG2 Assay for M61 Transcription Factor (Internal Marker) (AID 2282937); conditions: HepG2 Attagene CIS-FACTORIAL M61 internal marker reporter; actives raise or lower the signal
Procedure, shortened: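 Multiplexed reporter mRNA assay, HepG2 human hepatoma cells, 24 h treatment. Signal: FAM-labelled, HpaI-digested RT-PCR fragments by CE. Fit: bidirectional, baseline DMSO.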

[11] = ATG_EGR_CIS: Attagene CIS-FACTORIAL HepG2 Assay for human Early Growth Response 1 (EGR1) (AID 2282938); conditions: HepG2 Attagene CIS-FACTORIAL EGR reporter mRNA; actives raise or lower the signal
Procedure, shortened: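 Multiplexed cis-reporter system in human hepatoma HepG2 cells, transiently transfected. Cells are dosed for 24 h; reporter transcripts are amplified, fluorescently tagged and sized by capillary electrophoresis, with DMSO as negative control.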

[12] = ATG_M_19_CIS: Attagene CIS-FACTORIAL HepG2 Assay for M19 Transcription Factor (Internal Marker) (AID 2282939); conditions: HepG2 Attagene CIS-FACTORIAL M19 internal marker reporter; actives raise or lower the signal
Procedure, shortened: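 Readout: fluorescent reporter-transcript fragments by capillary electrophoresis after RT-PCR. Human HepG2 liver cells carried transfected MRTU constructs reporting endogenous transcription-factor activity; exposure 24 h. Gain or loss of signal fitted relative to DMSO.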

[13] = ATG_Ets_CIS: Attagene CIS-FACTORIAL HepG2 Assay for human Erythroblast Transformation Specific (ETS) (AID 2282941); conditions: HepG2 ETS cis-reporter transcription, actives raise or lower the signal
Procedure, shortened: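 Bidirectional fit versus DMSO of reporter mRNA signal, detected by RT-PCR and capillary electrophoresis in HepG2 cells transiently transfected with cis-element reporters and dosed 24 h.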

[14] = biological target: Hepatocyte nuclear factor 3-beta (Homo sapiens) (UniProt Q9Y261); assay: ATG_FoxA2_CIS: Attagene CIS-FACTORIAL HepG2 Assay for human Forkhead box A2 (FOXA2) (AID 2282942); conditions: HepG2 cis-reporter transcription factor activity, 24 h; actives raise or lower the signal
Procedure, shortened: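 Multiplexed cis-element reporter assay in transiently transfected HepG2. Twenty-four hours post-dosing, RNA was reverse-transcribed, amplified, FAM-labelled, HpaI-digested and separated by CE. Activity gain or loss relative to DMSO.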

[15] = ATG_FoxO_CIS: Attagene CIS-FACTORIAL HepG2 Assay for human Forkhead box O (FoxO) (AID 2282943); conditions: HepG2 Attagene cis-reporter, FoxO element, mRNA; actives raise or lower the signal
Procedure, shortened: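 Transfected HepG2 reporter cells exposed to test chemical for 24 h; reporter RNA measured by reverse transcription, PCR and fluorescent capillary electrophoresis; curves fitted for increases and decreases against DMSO.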

[16] = ATG_GATA_CIS: Attagene CIS-FACTORIAL HepG2 Assay for human GATA Binding Protein (AID 2282944); conditions: HepG2 GATA cis-element reporter, Attagene multiplex mRNA; actives raise or lower the signal
Procedure, shortened: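 Read-out: fluorescent reporter mRNA fragments resolved by capillary electrophoresis after RT-PCR. Human liver HepG2 cells carried transiently transfected cis-regulated reporter constructs; chemicals incubated 24 h; gain or loss of signal fitted relative to DMSO.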

[17] = ATG_GLI_CIS: Attagene CIS-FACTORIAL HepG2 Assay for human Zinc Finger Protein GLI1 (AID 2282945); conditions: HepG2, Attagene cis-factorial reporter mRNA, GLI element; actives raise or lower the signal
Procedure, shortened: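 Transiently transfected HepG2 cells report endogenous transcription factor activity via cis-element-driven reporter units. After 24 h compound exposure, reporter mRNA was measured by RT-PCR with capillary electrophoresis; bidirectional fitting against DMSO baseline.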

[18] = ATG_ERE_CIS: Attagene CIS-FACTORIAL HepG2 Assay for Estrogen Response Element (ERE) (AID 2282940); conditions: HepG2 ERE cis-reporter, Attagene RNA transcript; actives raise or lower the signal
Procedure, shortened: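 Readout: reporter mRNA induction by RT-PCR, FAM-labelled primer extension, HpaI digestion and capillary electrophoresis, 24 h after dosing transfected HepG2 cells. Endogenous transcription factors act on cis-element-regulated reporters. Gain or loss fitted against DMSO.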

[19] = biological target: Retinoic acid receptor alpha (Homo sapiens) (UniProt P10276); assay: ATG_DR5_RAR_CIS: Attagene CIS-FACTORIAL HepG2 Assay for human Retinoic Acid Receptor Alpha (RARE), DR5 submotif (AID 2282934); conditions: HepG2 Attagene cis-factorial RARE DR5 reporter, mRNA; actives raise or lower the signal
Procedure, shortened: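 After 24 h of chemical exposure, transiently transfected HepG2 cells were lysed for total RNA; the DR5-regulated reporter transcript was quantified via RT-PCR and capillary electrophoresis, with activity fitted bidirectionally against DMSO.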

Measured: AC50

Chain of Aryl hydrocarbon receptor (Homo sapiens) (P35869 whole entry, looked up): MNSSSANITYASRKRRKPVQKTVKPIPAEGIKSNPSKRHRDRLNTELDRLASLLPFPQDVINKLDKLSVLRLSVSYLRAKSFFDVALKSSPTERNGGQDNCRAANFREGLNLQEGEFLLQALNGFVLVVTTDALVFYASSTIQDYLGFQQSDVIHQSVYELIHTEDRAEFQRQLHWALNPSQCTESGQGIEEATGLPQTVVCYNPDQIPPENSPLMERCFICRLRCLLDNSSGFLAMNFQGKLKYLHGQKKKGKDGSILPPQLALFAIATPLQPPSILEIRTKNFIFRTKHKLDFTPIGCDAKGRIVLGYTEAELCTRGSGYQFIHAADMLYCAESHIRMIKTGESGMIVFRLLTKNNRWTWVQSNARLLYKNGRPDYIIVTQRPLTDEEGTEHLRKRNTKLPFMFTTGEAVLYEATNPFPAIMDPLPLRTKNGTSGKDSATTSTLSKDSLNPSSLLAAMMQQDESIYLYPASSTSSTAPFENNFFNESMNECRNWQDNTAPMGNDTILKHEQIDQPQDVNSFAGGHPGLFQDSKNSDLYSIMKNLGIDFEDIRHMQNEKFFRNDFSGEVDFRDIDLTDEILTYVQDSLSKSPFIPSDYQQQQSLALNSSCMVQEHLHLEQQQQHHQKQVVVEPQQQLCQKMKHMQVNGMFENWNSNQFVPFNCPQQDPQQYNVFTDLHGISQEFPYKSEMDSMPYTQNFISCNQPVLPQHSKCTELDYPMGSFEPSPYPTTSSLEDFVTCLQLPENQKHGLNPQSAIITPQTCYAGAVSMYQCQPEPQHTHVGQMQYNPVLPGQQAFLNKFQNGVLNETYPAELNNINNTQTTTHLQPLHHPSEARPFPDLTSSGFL
Chain of CCAAT/enhancer-binding protein beta (Homo sapiens) (P17676 whole entry, looked up): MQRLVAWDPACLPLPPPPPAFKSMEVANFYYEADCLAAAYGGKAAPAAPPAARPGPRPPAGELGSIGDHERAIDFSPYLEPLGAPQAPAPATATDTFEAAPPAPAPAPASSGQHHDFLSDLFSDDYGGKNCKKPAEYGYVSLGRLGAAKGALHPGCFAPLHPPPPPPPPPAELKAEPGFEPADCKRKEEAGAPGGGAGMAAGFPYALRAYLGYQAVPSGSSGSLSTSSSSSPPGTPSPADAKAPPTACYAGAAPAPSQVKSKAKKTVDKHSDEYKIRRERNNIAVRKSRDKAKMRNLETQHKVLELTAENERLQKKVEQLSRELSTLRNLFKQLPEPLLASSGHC
Chain of Hepatocyte nuclear factor 3-beta (Homo sapiens) (Q9Y261 whole entry, looked up): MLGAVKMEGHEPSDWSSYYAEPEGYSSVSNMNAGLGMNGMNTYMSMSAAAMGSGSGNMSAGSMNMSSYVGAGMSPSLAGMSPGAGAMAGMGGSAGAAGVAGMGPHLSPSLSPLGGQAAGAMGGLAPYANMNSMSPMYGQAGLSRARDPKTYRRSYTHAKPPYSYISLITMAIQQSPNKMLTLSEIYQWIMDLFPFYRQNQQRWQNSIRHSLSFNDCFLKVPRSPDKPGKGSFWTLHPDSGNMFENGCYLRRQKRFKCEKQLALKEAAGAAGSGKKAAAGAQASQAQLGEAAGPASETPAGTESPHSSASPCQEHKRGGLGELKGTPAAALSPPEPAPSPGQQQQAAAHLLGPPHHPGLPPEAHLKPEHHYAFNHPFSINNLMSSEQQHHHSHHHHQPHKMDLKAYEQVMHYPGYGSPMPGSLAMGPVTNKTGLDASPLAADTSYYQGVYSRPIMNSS
Chain of Transcription factor E2F1 (Homo sapiens) (Q01094 whole entry, looked up): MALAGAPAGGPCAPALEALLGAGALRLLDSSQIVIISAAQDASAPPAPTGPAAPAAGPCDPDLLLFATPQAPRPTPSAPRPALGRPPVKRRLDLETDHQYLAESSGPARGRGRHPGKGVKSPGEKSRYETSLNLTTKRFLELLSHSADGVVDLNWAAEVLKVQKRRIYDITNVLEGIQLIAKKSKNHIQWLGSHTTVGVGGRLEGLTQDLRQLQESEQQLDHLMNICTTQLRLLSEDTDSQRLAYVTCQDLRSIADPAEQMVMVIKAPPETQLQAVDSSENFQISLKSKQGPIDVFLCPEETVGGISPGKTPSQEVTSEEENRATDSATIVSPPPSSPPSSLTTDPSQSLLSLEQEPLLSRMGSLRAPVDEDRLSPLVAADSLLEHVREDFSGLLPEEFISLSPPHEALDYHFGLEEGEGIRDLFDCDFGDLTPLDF
Chain of Retinoic acid receptor alpha (Homo sapiens) (P10276 whole entry, looked up): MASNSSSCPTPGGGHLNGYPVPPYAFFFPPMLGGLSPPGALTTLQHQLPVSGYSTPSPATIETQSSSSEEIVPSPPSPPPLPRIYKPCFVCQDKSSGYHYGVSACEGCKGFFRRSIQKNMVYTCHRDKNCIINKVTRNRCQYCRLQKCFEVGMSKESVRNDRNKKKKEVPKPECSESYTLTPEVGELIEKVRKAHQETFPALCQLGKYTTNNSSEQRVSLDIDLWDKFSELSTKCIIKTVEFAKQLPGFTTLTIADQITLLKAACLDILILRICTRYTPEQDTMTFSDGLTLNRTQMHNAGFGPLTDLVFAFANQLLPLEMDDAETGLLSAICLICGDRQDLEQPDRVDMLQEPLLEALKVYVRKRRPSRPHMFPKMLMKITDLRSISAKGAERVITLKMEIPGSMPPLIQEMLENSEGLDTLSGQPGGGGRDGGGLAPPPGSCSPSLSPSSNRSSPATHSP

C=C(C)C(=O)OCCOC(=O)CC(C)=O
not listed: [18] | [19]
inactive: all other assays above

CC(=O)[O][Al][O]C(C)=O
not listed: [19]
inactive: all other assays above

CCCCC/C=C/C=C/C=O
not listed: [9] | [13] | [18] | [19]
inactive: all other assays above

CCN(CC)c1ccc2c(-c3ccccc3C(=O)O)c3ccc(=[N+](CC)CC)cc-3oc2c1
active: [7] 158 µM | [11] 135 µM
not listed: [19]
inactive: all other assays above

O=C(O)CN(CCN(CC(=O)O)CC(=O)O)CCN(CC(=O)O)CC(=O)O
not listed: [18]
inactive: all other assays above

Cc1cccc(C)c1C
not listed: [9] | [18] | [19]
inactive: all other assays above

O=C(O)CCCCC1CCSS1 (stereo not drawn)
not listed: [15] | [19]
inactive: all other assays above

c1cc(C(c2ccc(OCC3CO3)cc2)c2ccc(OCC3CO3)cc2)ccc1OCC1CO1 (stereo not drawn)
inactive: [2] | [4] | [7] | [8] | [10] | [18] | [13] | [17]
active: [1] 25.2 µM | [3] 26.3 µM | [5] 19.8 µM | [6] 8.7 µM | [9] 100 µM | [11] 8.73 µM | [12] 175 µM | [14] 185 µM | [15] 167 µM | [16] 180 µM

C=CC(=O)OCC(O)COc1ccccc1 (stereo not drawn)
active: [6] 26.8 µM | [7] 82.8 µM | [9] 38.8 µM | [11] 64.3 µM | [15] 25.2 µM
not listed: [16] | [19]
inactive: all other assays above

CC(C)CCCCCCCOC(=O)c1ccc(C(=O)OCCCCCCCC(C)C)c(C(=O)OCCCCCCCC(C)C)c1
not listed: [18] | [19]
inactive: all other assays above

c1ccc(CCCc2ccccn2)cc1
active: [8] 72.7 µM
not listed: [19]
inactive: all other assays above

COc1nc(C)nc(N)n1
not listed: [15] | [19]
inactive: all other assays above

CN(C)CCCN
not listed: [19]
inactive: all other assays above

CC(=O)c1c(C)cc(C(C)(C)C)cc1C
not listed: [18]
inactive: all other assays above

CC(=O)O[C@H](CC(=O)[O-])C[N+](C)(C)C
not listed: [19]
inactive: all other assays above

O=S(=O)(O)c1ccc(O)c2ncccc12
active: [4] 37.5 µM
not listed: [19]
inactive: all other assays above
